Source: PubChem BioAssay (NCATS)
Records with an inconclusive call do not appear. Calls of active or inactive are those of the source. Calls follow the shape of the dose curve; as a rule, active = well fitted inhibition curve with a large enough effect; inconclusive = small, poorly fitted or top-dose-only effect; inactive = flat fitted curve, though single readings scatter. Where a SMILES comes first, the peptide text is derived from it. Bridges are numbered along the chain shown (N, C = ends). [ ]: non-standard residue; d: D form. hArg = N=C(N)NCCCC[C@H](N)C(=O)O; Mpa = O=C(O)CCS

Columns and labels:
Test in all cases: qHTS profiling for inhibitors of Plasmodium falciparum proliferation (AID 504749); also: nearly all actives have a fitted effect of over 60% in size
Settings in all cases: P. falciparum in erythrocytes, SYBR Green DNA, 72 h; series mostly up to 28.7 µM
DIV17 = tested on: DIV17
Outline: (§1)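 Readout was DNA-dye fluorescence from lysed cultures, ex 485/em 535 nm. Parasitized red cells had grown 72 h with compound; data scaled between 0.29 uM artemisinin and DMSO wells and corrected using vehicle-only plates.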

DIV30 = tested on: DIV30
Outline: as §1

Dd2 = tested on: Dd2
Outline: as §1

ECU = tested on: ECU
Outline: as §1

FAB9 = tested on: FAB9
Outline: as §1

GB4 = tested on: GB4
Outline: as §1

HB3 = tested on: HB3
Outline: as §1

ICS = tested on: ICS
Outline: as §1

JCK = tested on: JCK
Outline: as §1

N140 = tested on: N140
Outline: as §1

Measured: Potency

CCOc1ccc(C(=O)OCCN(CC)CC)cc1
inactive: all assays above

O=C(O)CCCc1ccccc1
inactive: all assays above

CCCCOC(=O)c1ccc(N)cc1
inactive: all assays above

CCOc1cc(NC(C)=O)ccc1C(=O)OC
inactive: all assays above

Nc1ccc(C(=O)Oc2ccccc2)c(O)c1
inactive: all assays above

O=C(O)c1ccccc1OP(=O)(O)O
inactive: all assays above

CCCOC(=O)c1ccc(N)cc1
inactive: all assays above

C[C@@H]1O[C@@H](OC[C@H]2O[C@@H](Oc3c(-c4ccc(O)c(O)c4)oc4cc(O)cc(O)c4c3=O)[C@H](O)[C@@H](O)[C@@H]2O)[C@H](O)[C@H](O)[C@H]1O
inactive: all assays above

CCN(CC)C(=O)c1cccc(C)c1
inactive: all assays above

COc1ccc(O)cc1
inactive: all assays above

NC(=O)CC[C@@H](N)C(=O)O
inactive: all assays above

CC(C(=O)O)c1ccc2c(c1)Cc1cccnc1O2 (centres undefined)
inactive: all assays above

CC(C)CCOC(=O)c1ccc(N(C)C)cc1
not listed: N140
inactive: all other assays above

CCCCCC(N)=O
inactive: all assays above

O=c1[nH]c(=O)c2ccccc2o1
inactive: all assays above

NC(N)=NCCN1CCCCCCC1
inactive: all assays above

O[C@@H]1CO[C@H]2[C@@H]1OC[C@@H]2O
inactive: all assays above

O=C(NCN1CCOCC1)c1cnccn1
inactive: all assays above

O=C(O)Cc1cn(-c2ccccc2)nc1-c1ccc(Cl)cc1
inactive: all assays above

CC(=O)Oc1cccc(O)c1
inactive: all assays above

COC(=O)c1ccc(O)cc1
inactive: all assays above

NC(=O)[C@@H]1CSSCCC(=O)N[C@@H](CCCCN=C(N)N)C(=O)NCC(=O)N[C@@H](CC(=O)O)C(=O)N[C@@H](Cc2c[nH]c3ccccc23)C(=O)N2CCC[C@H]2C(=O)N1 ([Mpa][hArg]GDWPC-NH2; disulfide 1-7)
inactive: all assays above

CCCCC1(COC(=O)CCC(=O)O)C(=O)N(c2ccccc2)N(c2ccccc2)C1=O
inactive: all assays above

CCCC(O)C(CC)CO (centres undefined)
inactive: all assays above

O=C(O)CCC(=O)O
inactive: all assays above

O=C(OOC(=O)c1ccccc1)c1ccccc1
inactive: all assays above

CCCCCCCCCCCCCCCCN
inactive: all assays above

Cc1c(I)c(=O)n(-c2ccccc2)n1C
inactive: all assays above

CN1CCN(C(=O)C2CCCCC2)CC1
inactive: all assays above

C[N+](C)(C)CC[N+]1(C)Cc2c(Cl)c(Cl)c(Cl)c(Cl)c2C1
inactive: all assays above

NC(N)=NS(=O)(=O)c1ccc(N)cc1
inactive: all assays above

OCc1ccc(Cl)cc1Cl
inactive: all assays above

NNC(=O)CP(=O)(c1ccccc1)c1ccccc1
inactive: all assays above

CN(C(=O)c1c(O)c2ccccc2n(C)c1=O)c1ccccc1
inactive: all assays above

CCS(=O)(=O)CCn1c([N+](=O)[O-])cnc1C
inactive: all assays above

O=C(O)c1ccccc1C(=O)Nc1ccc(S(=O)(=O)Nc2nccs2)cc1
inactive: all assays above

CC[N+](C)(CC)CCOC(=O)C1c2ccccc2Oc2ccccc21
inactive: all assays above

C=CCNC(N)=S
inactive: all assays above

Cn1c(=O)c2c(ncn2CCO)n(C)c1=O
inactive: all assays above

C[C@@H]1CCC[C@H](C)N1
inactive: all assays above

CC(C)c1cc2c(cc1S(=O)(=O)O)[C@@]1(C)CCC[C@@](C)(C(=O)O)[C@@H]1CC2
inactive: all assays above

CNc1c2c(nn1C)CCCC2
inactive: all assays above

O=C(NCCCN1CCOCC1)c1ccc(Cl)cc1
inactive: all assays above

O=C1c2cccc(O)c2C(=O)c2c(O)cccc21
inactive: all assays above

CCCCCCCC(=O)OCC(COC(=O)CCCCCCC)OC(=O)CCCCCCC
inactive: all assays above

Cc1cccc(C)c1NC(=O)CC12CCCN1CCC2
inactive: all assays above

CCN(CC)CC1CCCCN1CC(=O)N1c2ccccc2C(=O)Nc2cccnc21 (centres undefined)
inactive: all assays above

C=CCSCC1Nc2cc(Cl)c(S(N)(=O)=O)cc2S(=O)(=O)N1 (centres undefined)
inactive: all assays above

NNc1nnc(NN)c2ccccc12
inactive: all assays above

CC(=O)Nc1ccccc1
inactive: all assays above
